# High-throughput results deposited in PubChem by National Center for Advancing Translational Sciences (NCATS).
# Hits are enriched below; roughly 1.2% of the tested compounds scored in any of these assays.
# TRPV1 potentiator – enhances activation of the human vanilloid receptor TRPV1. TRPV1-expressing cells, Fluo-8 calcium influx, capsaicin EC20 potentiation. potentiation, % at 8.33 µM. 320,000 compounds, 0.02% hits; in the data active = potentiation above about 80%; inconclusive = between about 30% and that limit; note: 0% is about no effect
#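 Cells expressing TRPV1 were dye-loaded with Fluo-8 and read kinetically: 10 s baseline, 3 min after compound (agonist portion), then 2 min after EC20 capsaicin (allosteric enhancer portion). Calcium-bound dye fluorescence at 480/520 nm.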
# TRPV1 agonist – activates the human vanilloid receptor TRPV1 | TRPV1-expressing cells, Fluo-8 calcium influx, agonist mode | activation, % at 8.33 µM | 320,000 compounds, 0.19% hits; in the data active = activation above about 80%; inconclusive = between about 30% and that limit; note: 0% is about no effect
#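 Fluo-8 calcium influx in TRPV1-expressing cells, kinetic read (ex 480/em 520 nm). Compound added and read 3 min for agonist activity, followed by capsaicin at EC20 final and 2 min further read for enhancement.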
# KCNH2 WT inh – blocks the wildtype human KCNH2 potassium channel. Q12809. U2OS, BacMam KCNH2, thallium flux FluxOr; hits give low values. activity change, % at 1.84 µM. 340,000 compounds, 0.37% hits;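 active = maximum activity change below -70%; inconclusive = maximum activity change between -70% and -50%; inactive = maximum activity change above -50%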; note: % is set by controls: 0 for no effect and ±100 for the full control effect
#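 U2OS cells were transduced with wild-type KCNH2 virus (2.03 x 10^8 / mL) for 4 h at room temperature, then cultured overnight at 37 C. Thallium flux was read with FluxOr dye. Rate constants were normalized to DMSO controls.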
# KCNH2 3.1 block – blocks the human KCNH2 3.1 channel isoform | U2OS KCNH2 3.1, thallium flux FluxOr; hits give low values | activity change, % (tested at about 1.8 µM) | 340,000 compounds, 0.95% hits | AID 720553;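 active = maximum activity change below -70%; inconclusive = maximum activity change from -70% to -50%; inactive = maximum activity change above -50%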;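 note: thallium influx rate constant from kinetic fluorescence after stimulation buffer; % is set by controls: 0 for no effect and ±100 for the full control effect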
#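 Steps: virus added to U2OS suspension (4 h, RT, dark); medium with 10% FBS added, cells plated, 37 C overnight; FluxOr/Red40 loading buffer 45 min RT; stimulation buffer, 2 min kinetic read; rate constant normalized.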
# * marks the source's active call; other numbers are inactive results; ? = inconclusive; . = no result given.
SMILES,TRPV1 potentiator,TRPV1 agonist,KCNH2 WT inh,KCNH2 3.1 block
CNC(=O)c1cc2cc(OC)ccc2n1CCN(Cc1ccccc1)Cc1ccccc1,-15,?,9,-75*
O=[N+]([O-])c1ccc(N2CCN(C(=S)NC3CCCCC3)CC2)cc1,1,1,-23,-72*
FC(F)(F)c1cnc(Nc2ccc(N3CCOCC3)cc2)c(Cl)c1,0,-2,-5,0
COc1ccccc1/C=C/C=N/NC(=O)c1ccc(=O)n(C)c1,3,-5,-8,-93*
O=C(c1cc(-c2cccc(O)c2)on1)N1CCCCC1,10,7,-2,3
Nc1ccccc1N=Cc1ccc(-c2cccc(Cl)c2)o1,1,117*,6,2
Cc1ccc(Nc2nc(N)nc(CN3CCN(c4ccccc4)CC3)n2)cc1Cl,-9,20,13,-75*
Cc1nc2ccccc2cc1OCc1ccc(Cl)cc1,-15,83*,0,-1
CCN(CC)c1ccc(/C=N/NC(=O)c2nnn(-c3nonc3N)c2CN(C)C2CCCCC2)cc1,.,.,-17,-88*
O=C(O)C1CCc2nc(NCc3ccccc3)nc(NCc3ccccc3)c2C1 (stereo not drawn),.,.,-7,-19
C=CCn1c(SC(C)C(=O)Nc2ccc(Cl)cn2)nnc1C1CC1 (stereo not drawn),-8,-9,4,-13
Cc1cc(C)c(CN2CCC(n3nccc3NC(=O)c3ccccc3Cl)CC2)cc1C,5,-2,-6,.
Cc1ccccc1C(=O)Nc1c(C(=O)N(CCN(C)C)Cc2ccco2)oc2ccccc12,-21,19,-92*,-84*
C=CCOc1ccc(C2NC(=O)c3ccccc3O2)cc1OCC (stereo not drawn),?,-6,-3,-9
CCOC(=O)CC(=O)CSCC(=O)Nc1ccc(C)cc1,3,0,-8,-75*
CC(C)n1cc(CN2CCCC(C(=O)Nc3cccc(-c4cc5ccccc5[nH]4)c3)C2)cn1 (stereo not drawn),24,0,-19,-95*
N#Cc1ccccc1S(=O)(=O)N1CCN(C(=O)c2cn(-c3ccccc3)nc2-c2cccnc2)CC1,-1,-3,12,-9
Cc1ccc(Nc2nc(-c3c(C)nc4ccccn34)cs2)cc1,0,8,-24,-78*
Cc1cccc(C)c1OCC(O)CN1CCc2ccccc2C1 (stereo not drawn),.,.,12,-1
COc1ccccc1C(=O)Nc1c(C(=O)N(CCN(C)C)Cc2ccco2)oc2ccccc12,17,3,-37,-15
O=C(Nc1ccc(S(=O)(=O)NCc2ccccc2)cc1)C1CCCCC1,0,1,5,-72*
CC(=O)c1cccc(NC(=O)CSc2n[nH]c(=O)n2C2CC2)c1,.,.,1,-6
O=C(N/N=C\c1ccc(COc2ccc([N+](=O)[O-])cc2)o1)c1ccc(Cl)cc1,13,-1,?,-77*
CC1(C)C2CCC(CN)C1C2 (stereo not drawn),.,.,-7,2
COc1ccc(CNCC(O)(c2ccc(F)cc2)c2ccc(F)cc2)cc1,?,3,8,-105*
SMILES,TRPV1 potentiator,TRPV1 agonist,KCNH2 WT inh,KCNH2 3.1 block
N/C(=N\N=C/c1ccc(Br)cc1)N/N=C\c1ccc(Br)cc1,3,5,8,?
O=C(OCc1ccccc1)N(CCCCN(CCCNCc1ccccc1)C(=O)OCc1ccccc1)CCCNCc1ccccc1,.,.,15,-8
CC[N+]1(C)CCC(O)(c2ccc(OC)cc2)C(C(=O)c2ccc(OC)cc2)C1 (stereo not drawn),.,.,-1,-12
CCCCN(C(=O)CC1CCCC1)c1c(N)n(Cc2ccccc2)c(=O)[nH]c1=O,.,.,-4,2
COc1ccc(S(=O)(=O)NNC(=O)c2cccs2)cc1,19,-6,-2,-104*
c1coc(-c2nc3cc4ccccc4cc3nc2-c2ccco2)c1,-8,-1,.,.
Cc1cnn(-c2cc(N/N=C/c3ccccc3Cl)ncn2)c1,-14,-1,-247*,-7
Fc1ccc(C(CCNCc2ccccn2)c2ccc(Cl)cc2)cc1 (stereo not drawn),3,15,-89*,-91*
CC1=C(C(=O)Nc2ccccc2C)C(c2ccc[nH]2)n2ncnc2N1 (stereo not drawn),5,3,.,.
CCCCN1C[C@H](CSC)[C@@H](CC(=O)Nc2ccc(OC)cc2)C1=O,.,.,6,-2
OCC1(Cc2ccc(Cl)cc2)CCN(CC2CC=CCC2)CC1 (stereo not drawn),5,1,36,-72*
CCN1CCN(Cc2ccc(NC(=O)c3cc(NC(=O)C(=O)c4c[nH]c5ccccc45)cc(OC)c3)cc2C(F)(F)F)CC1,?,0,18,-9
CCN(C(=O)C(C)OC(=O)c1nn(-c2ccccc2C(F)(F)F)cc1O)c1ccccc1 (stereo not drawn),.,.,-7,13
c1ccc(Nc2ncnc3c2oc2ccccc23)cc1,-5,81*,0,3
O=C(O)c1ccccc1CC(CCc1ccccc1)C(=O)O (stereo not drawn),.,.,0,5
CCN(CC)c1nc2ccccc2n2cnnc12,2,-2,2,10
C[C@H]1CN([C@@H](C)CO)C(=O)CCCn2nncc2CO[C@@H]1CN(C)C(=O)NC1CCCCC1,.,.,14,-12
CC(CC(=O)c1ccccc1)=NCC(O)CN=C(C)CC(=O)c1ccccc1 (stereo not drawn),.,.,2,3
Cc1cccc(NC(=O)CNC(=O)CSc2nnc(C(F)(F)F)n2C)c1C,15,-3,-130*,-186*
CCOc1ccc(NC(=O)CN2C(=O)c3ccccc3C2=O)cc1,10,3,.,0
CCOC(=O)C(C(=O)OCC)C(=O)c1cccc2ccc3ccccc3c12,.,.,6,-22
NCCNc1ccc(C(=O)N2c3ccccc3Sc3ccccc32)cc1[N+](=O)[O-],-13,0,8,-175*
N#CC(C#N)=C1C=C2C=C(N3CCOCC3)CCC2CC1 (stereo not drawn),-12,140*,-36,-19
Cc1cccc(N2CCN(C(=S)Nc3ccc4nc(N5CCOCC5)cc(C)c4c3)CC2C)c1 (stereo not drawn),?,-18,-15,-76*
CCOC(=O)c1c(N)nn(C(=O)C(C)C)c1-c1ccc(OC)cc1,-5,10,-2,-8
SMILES,TRPV1 potentiator,TRPV1 agonist,KCNH2 WT inh,KCNH2 3.1 block
CNC[C@@H]1Oc2cc(Br)ccc2S(=O)(=O)N([C@@H](C)CO)C[C@@H]1C,.,.,-1,4
CCOc1ccc(CN2CCN(Cc3cccc4nonc34)CC2CCO)cc1 (stereo not drawn),4,1,-77*,-116*
CCN(CC)CCNCC(O)(c1ccc(Cl)cc1)c1ccc(Cl)cc1,1,3,?,-91*
COc1ccc(NC(=O)CCCSc2nc(-c3ccco3)cc(C(F)(F)F)n2)cc1OC,-10,83*,-2,3
Cc1ccc(S(=O)(=O)NCCC(=O)N2CCC(Cc3ccccc3)CC2)cc1,-15,26,-5,-25
O=C(c1cc(COc2ccc(F)c(F)c2)on1)N1CCN(C2CCCCC2)C(=O)C1,-24,23,-6,-125*
